Source: PubChem BioAssay (NCI)
The panel holds about 79,000 compounds, 15% with a hit somewhere; the sample as a whole holds those more often. Values without a mark were called inactive. Active and inactive are the calls of the source. No stated cut-off is given here; in the data, active means growth inhibition above about 70%; inactive means the rest.

Assays:
[1] = NCI Yeast Anticancer Drug Screen. Data for the rad50 strain (AID 155);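 further: 0% = growth of vehicle-only cultures of the same strain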; conditions: S. cerevisiae rad50 strain growth inhibition; at 50.0 µM; hits give high values
In short: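 Yeast carrying a defined DNA repair defect were exposed to test compounds, and growth was compared with vehicle-treated controls to give percent inhibition.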

[2] = NCI Yeast Anticancer Drug Screen. Data for the mec2-1 strain (AID 157); conditions: S. cerevisiae mec2-1 strain, at 50.0 µM, hits give high values
In short: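 Readout is yeast growth inhibition, normalised to vehicle-treated controls, in the mec2-1 strain exposed to compound.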

[3] = NCI Yeast Anticancer Drug Screen. Data for the sgs1 mgt1 strain (AID 161);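 further: 0% = growth of cultures given vehicle only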; conditions: S. cerevisiae sgs1 mgt1 strain, at 50.0 µM, hits give high values
In short: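 Growth of a repair-deficient yeast mutant was monitored after compound treatment and expressed as inhibition relative to vehicle-treated cultures.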

[4] = NCI Yeast Anticancer Drug Screen. Data for the cln2 rad14 strain (AID 165);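 further: 0% = growth equal to vehicle treated cultures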; conditions: S. cerevisiae cln2 rad14 strain, at 50.0 µM, hits give high values
In short: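 Relative to vehicle controls, growth inhibition of compound-treated cln2 rad14 yeast was recorded.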

[5] = NCI Yeast Anticancer Drug Screen. Data for the bub3 strain (AID 167); conditions: S. cerevisiae bub3 mutant strain, at 50.0 µM, hits give high values
In short: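 Compounds were applied to a genetically altered yeast strain carrying a cell-cycle control defect. Growth inhibition was scored against vehicle-treated controls.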

[6] = NCI Yeast Anticancer Drug Screen. Data for the mlh1 rad18 strain (AID 175); conditions: S. cerevisiae mlh1 rad18 strain growth inhibition; at 50.0 µM; hits give high values
In short: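 Test agents were incubated with a yeast strain of defined genotype (DNA damage repair defect). Inhibition of growth was derived by comparison with vehicle-exposed cultures.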

Row | SMILES | growth inhibition [1] [%] | growth inhibition [2] [%] | growth inhibition [3] [%] | growth inhibition [4] | growth inhibition [5] [%] | growth inhibition [6] [%]
1 | O=C(O)COc1ccc(C(=O)/C(SS/C(C(=O)c2ccc(OCC(=O)O)c(Cl)c2Cl)=C2\C=C(c3ccccc3Cl)SS2)=C2/C=C(c3ccccc3Cl)SS2)c(Cl)c1Cl | -20.8 | -29.1 | -6.05 | 7.05% | -19.9 | -27.1
2 | Cc1nn(C)c(=O)c2nn(-c3ccccc3)c(C)c12 | 19.6 | 3.4 | 14.8 | 14.3% | 20.8 | 1.25
3 | C=C(c1nc2ccc(Cl)cc2[nH]c1=O)C(O)c1ccc(C(O)C(=O)c2nc3ccc(Cl)cc3[nH]c2=O)cc1 (stereo unspecified) | 5.85 | 4.55 | -15.6 | -68.8% | -1.4 | 9.05
4 | O=C(Oc1ccc(C(=O)c2ccc(C(=O)c3ccc(OC(=O)c4cccc(Br)c4)cc3)cc2)cc1)c1cccc(Br)c1 | 11.2 | 7.15 | -10.7 | -2.35% | 2.65 | 2.15
5 | COC(=O)C(=O)C(C(=O)C=C(C)C)C(=O)C(=O)Nc1cccc(C(C)=O)c1 (stereo unspecified) | -18.4 | -8.25 | -14.7 | 16.4% | -13.2 | -26.2
6 | C=CC1CC1(Cl)Cl (stereo unspecified) | -10.9 | 12.8 | -4.75 | -50.2% | 0.5 | 11.7
7 | OCC1=CCCCC1 | 6.95 | 1.85 | -6.65 | 12.7% | -14.5 | 0.25
8 | O=C(O)C#Cc1ccc([N+](=O)[O-])cc1 | 13.6 | -7.6 | 2.35 | -20.2% | -11.9 | 16.5
9 | CC(C)C(CNC(=S)Nc1ccccc1)(c1ccccc1)c1ccccc1 | 6.9 | 13.1 | 5.25 | 1.85% | 8.95 | 12.8
10 | N/N=C1\CCCc2c1no[n+]2[O-] | 6.05 | -4.05 | -0.5 | 4% | -9.9 | 3.2
11 | O=C(C[N+]12CC=C(CO)C1C(O)CC2)c1ccc(Br)cc1 (stereo unspecified) | 5.55 | -6.25 | -15.5 | -24.4% | 3.35 | -4
12 | CCCc1cc2c3c(c(=O)oc2cc1O)CCCCC3 | -17.9 | 19.4 | 4.7 | -22.5% | -9.8 | -14.3
13 | CC1=NC(C(=O)O)C(C)(C)S1 (stereo unspecified) | 2.6 | -8.3 | -22.2 | -0.95% | -3.4 | -6
14 | CS(=O)c1nsc(S(C)=O)c1C#N (stereo unspecified) | 1.05 | -9.7 | -1.5 | -35.6% | -9.95 | -10.6
15 | CC(=O)NC1C(OC(C)C(=O)NC(C)C(=O)NC(CCC(=O)NCCCCCNc2ccc([N+](=O)[O-])c3[nH]c4ccccc4c(=O)c23)C(N)=O)C(O)C(CO)OC1(C)OCc1ccccc1 (stereo unspecified) | 13 | 13.1 | 27.2 | 23.9% | 19.9 | 32.9
16 | CCC(=O)c1ccc(OC(=O)Nc2ccc(Cl)cc2[N+](=O)[O-])cc1 | 2.25 | 42.8 | 38.5 | -0.75% | 26.2 | -124
17 | CCC1NC(N=Nc2ccc([N+](=O)[O-])cc2)(P(=O)(OC(C)C)OC(C)C)OC1=O (stereo unspecified) | 44.5 | -43.5 | 16.1 | -15.8% | 17.5 | 10.8
18 | N#Cc1nc(-c2ccccc2)c(-c2ccccc2)nc1C#N | 3.15 | 9.8 | 0.6 | -7.05% | 13.9 | -0.6
19 | CC(=O)[OH+]c1c(I)cc(I)cc1C(=O)[O-].CC(=O)[OH+]c1c(I)cc(I)cc1C(=O)[O-].[Cu+2] | -8.15 | 2.3 | -5.8 | -5% | 11.5 | 4.95
20 | C=C(C(=O)O)C(=O)O | -14.4 | -3.6 | -2.2 | 4.35% | 2 | -4.7
21 | CNS(=O)(=O)c1ccc(N)cc1 | -2.9 | -5.6 | 2.8 | -27.2% | 3.15 | 2.9

Row | SMILES | growth inhibition [1] [%] | growth inhibition [2] [%] | growth inhibition [3] [%] | growth inhibition [4] | growth inhibition [5] [%] | growth inhibition [6] [%]
22 | Cc1cccc(NC(=O)c2cccc([N+](=O)[O-])c2O)c1C | 3.1 | 9.05 | 14.2 | 11.8% | -2.7 | -87
23 | Cc1ccc(C(=O)/C=C/c2ccco2)cc1 | 49 | 33.6 | 46 | 33.5% | 34.5 | 61.3
24 | OC1(c2cccc(C(F)(F)F)c2)CCNCC1 | -21.8 | -13.5 | -7.4 | -6.9% | -22.6 | -8.3
25 | O=C(Nc1nc2ccccc2n1Cc1ccc(Cl)cc1)C(=O)NC12CC3CC(CC(C3)C1)C2 | -9 | -24.5 | 1 | -0.6% | 6.8 | -8.6
26 | O=C(NCCCCl)c1c(O)c2ccccc2[nH]c1=O | 58.8 | 25.5 | 52 | 18.1% | 46.2 | 27.8
27 | CC1CCC(=O)CN1Cc1ccccc1 (stereo unspecified) | 5.95 | 4.45 | 9.45 | -11.6% | 22.4 | 4.85
28 | Cc1nc(Nc2ccccc2C)c2ccsc2n1 | 41.3 | 49.5 | 43.2 | 75% (active) | 51.2 | 48
29 | COc1cc(-c2oc3c(OC)c(OC)cc(O)c3c(=O)c2OC)ccc1O | 11.7 | -8.1 | -8.7 | -5.3% | -9.05 | -0.05
30 | O=C(O)CCSCc1ccc(I)cc1 | 35.1 | 35.5 | 54 | 34.2% | 47.6 | 37.3
31 | CCOC(=O)c1cc(C)[nH]c1C | 2.65 | -1.9 | -0.55 | -17.6% | 23.2 | 3.9
32 | CSC(=Nc1nnc(-c2ccc([N+](=O)[O-])cc2)s1)SC | 8.35 | 1.2 | -23.6 | -11.6% | -5.5 | -47
33 | O=C(O)c1cccc(N=Nc2ccccc2)c1O | 22.1 | -12.4 | 4.65 | -7.1% | 6.05 | 10.7
34 | COC(=O)/C=C1/OC(c2ccc(C)cc2C)=CC1=O | 47.8 | 50.7 | 42.5 | 0.8% | 26.6 | 57.1
35 | CC(=O)NCCc1[nH]cnc1N=Nc1ccc(Br)cc1 | 0.95 | 39.4 | 14.7 | -6.15% | 52.1 | 27.3
36 | CC(C)(C)NO | 7.3 | -0.85 | 7.65 | 3.4% | 13.6 | -3.8
37 | O=C(Cc1ccccc1)Nc1ccccc1 | 17.9 | -21.1 | 2.45 | -0.3% | -7.55 | 17.9
38 | NC(=S)N/N=C/c1ccc(OC(F)(F)F)cn1 | 27.1 | 28.1 | 46.5 | 10.3% | 59.5 | 40.6
39 | CCc1ccc(NC(C)=O)cc1C | -9.5 | 11.7 | -0.95 | 27% | -1.15 | -9.9
40 | COC(=O)c1cc2c(n1S(=O)(=O)c1ccc(C)cc1)C(=O)C(=O)c1[nH]cc(C(=O)OCc3ccccc3)c1-2 | 0.6 | 3.7 | 20.6 | 8.9% | 14 | 13.5
41 | CCN(CC)CCOc1c(C)cccc1C | -5.15 | 3.45 | -13.1 | -14.2% | 12.1 | -2
